Compound activity as filed in PubChem.
PLAP activator – PLAP enzyme activators, biochemical, luminescence, HTS; Alkaline phosphatase, placental type (Homo sapiens), P05187; purified PLAP enzyme, luminescent substrate read-out; active compounds read high; activation fold at 20 µM; actives 1.2% (n = 96,000); in the data active = activation fold above about 2
CYP2C19 act – human CYP2C19 activators, primary screen, biochemical, luminescence. Cytochrome P450 2C19 (Homo sapiens), P33261. recombinant CYP2C19, luciferin-H EGE luminescence; active compounds read high; 0 = fully inhibited enzyme, 1 = untreated enzyme. 96,000 tested, under 10 active. activation factor at 5 µM;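 active = activation factor of at least 2 at 5 µM in the primary screen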;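 also: 0 = wells with 2.5 mM tranylcypromine and 1 = vehicle-only wells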
CYP2C9 act – human CYP2C9 activators, primary screen, biochemical, luminescence; Cytochrome P450 2C9 (Homo sapiens), P11712; recombinant CYP2C9, luciferin-H conversion; active compounds read high; factor 1 = untreated enzyme, 0 = blocked; activation factor at 5 µM; actives 1.4% (n = 96,000);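 active = activation factor of 2 or more for CYP2C9 at a 5 µM dose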;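 also: 0 = sulfaphenazole-blocked wells and 1 = vehicle-only wells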
CYP2C9 inh – blockers of cytochrome P450 2C9 activity – biochemical, luminescence, ADME assay, primary screen; AID 777, 2007; CYP2C9 Supersomes, luciferin-H conversion; P11712; inhibition, % at 5 µM; actives 20% (n = 96,000);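 active = blocking of liver enzyme CYP2C9 beyond about 50% at 5 µM, limit read from the data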
CYP2C19 inhib – blockers of cytochrome P450 2C19 activity – biochemical, luminescence, ADME assay, primary screen; inhibition, % at 5 µM; actives 21% (n = 96,000); CYP2C19 Supersomes, luciferin-H EGE luminescence, 30 min;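 active = CYP2C19 inhibition above a set limit at 5 µM in the primary screen, cut at about 50% in these data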;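 also: plate controls were negative control wells for no effect and 2.5 mM tranylcypromine positive control for full effect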
An asterisk follows results filed as active. The list is not random: actives were taken first. Their share in the collection is about 31%.

SMILES	PLAP activator	CYP2C19 act	CYP2C9 act	CYP2C9 inh	CYP2C19 inhib
COc1cccc2cc(C(=O)N3CCN(C/C=C/c4ccccc4)CC3)c(=O)oc12	1.6	0.6	2.9*	-187	35
Cc1ccsc1C1CC(=O)NC2=C1C(=O)CC(C)(C)C2 (stereo not drawn)	1	1.1	1.1	-6	-8
COC(=O)C1C(O)=C(C=NCC(C)N=CC2=C(O)C(C(=O)OC)C(C)(C)CC2=O)C(=O)CC1(C)C (stereo not drawn)	2.2*	1	1.1	-6	0
CCOc1cccc(CNn2cnnc2)c1OCc1ccccc1	1	0.4	1	3	57*
c1ccc2c(c1)nc1n2CCS1	1	0.4	1.2	-19	62*
O=C(Cn1cnc2ccccc2c1=O)Nc1cccc(-c2nnc3n2CCCCC3)c1	1.8	0.4	0.5	49	57*
Cc1ccc(S(=O)(=O)NC(C)C(c2cccs2)N2CCN(c3ccccc3)CC2)cc1 (stereo not drawn)	1.1	0.8	0.6	37	24
O=C(CCNc1ccc(F)cc1)c1ccco1	0.9	0.3	1	-1	65*
N#Cc1c(NC(=O)Cn2c(=O)oc3ccccc32)oc(-c2ccccc2)c1-c1ccccc1	1.5	0.9	0.2	76*	12
CCOc1cc(-c2nc(-c3ccccc3)c(-c3cc([N+](=O)[O-])ccc3C)[nH]2)ccc1O	0.7	0.9	0.4	57*	14
O=C(OCc1nc2ccccc2s1)C1CCN(C2=NS(=O)(=O)c3ccccc32)CC1	1.8	0.8	0.8	21	19
O=C(CSc1nnc(C2CC2)n1-c1ccccc1)NCCc1ccccc1	1	0.8	1	5	18
CCCCCCNCc1ccc(Br)cc1	0.8	0.2	1	1	75*
O=C(COc1ccccc1Cl)NCc1ccco1	0.9	0.8	0.9	6	25
Nn1c(SCc2csc(-c3ccccc3)n2)nnc1-c1cccs1	1.2	0.9	1	-3	11
CC(C)c1ccc(N(C(=O)c2csnn2)C(C(=O)NC(C)(C)C)c2ccncc2)cc1 (stereo not drawn)	1.2	0.4	0.8	23	60*
O=C(CSc1nc2ccccc2s1)N1CCN(C(=O)c2ccco2)CC1	1.4	0.9	0.7	27	14
COc1ccc(OC)c(/C=C/C(=O)c2ccc(Cl)cc2)c1	0.9	0.9	0.8	21	9
Nc1nc(CSCCO)nc(Nc2ccccc2)n1	1	0.9	0.9	13	15
COc1ccc(Cl)cc1N(CC(=O)Nc1cccc(SC)c1)S(C)(=O)=O	1.5	0.1	0.3	72*	91*
COc1ccc(-n2ncc(N(C)n3cccc3)c(Cl)c2=O)cc1	0.9	1	0.7	30	5
COc1ccc(C(c2nnnn2C(C)(C)C)N2CCN(C)CC2)cc1OC (stereo not drawn)	1.6	1	1.1	-6	-4
O=C(Nc1ccccc1)c1ccc(S(=O)(=O)N(CCO)CCO)cc1	0.9	1.1	1	0	-8
COCCn1c(-c2ccc(Cl)cc2)cnc1SCC(=O)NCc1cccs1	1.8	0.1	0.1	86*	92*
Cc1ccc(-c2cc(C(=O)OCC(=O)Nc3cc(C)on3)c3ccccc3n2)c(C)c1	1.2	0.7	0.2	79*	25
SMILES	PLAP activator	CYP2C19 act	CYP2C9 act	CYP2C9 inh	CYP2C19 inhib
CCN(CCO)C(=O)C12CCC(C)(C(=O)C1)C2(C)C (stereo not drawn)	0.9	1.1	1.2	-22	-10
O=c1cc(Cl)[nH]c(=O)n1CCNc1ncc(C(F)(F)F)cc1Cl	1.5	0.3	0	100*	68*
CC(OC(=O)c1cccc(NS(C)(=O)=O)c1)C(=O)Nc1ccc(N2CCOCC2)cc1 (stereo not drawn)	1.1	1	1.1	-11	-3
Cc1cccc(N2CCN(S(=O)(=O)c3ccc(S(=O)(=O)N4CCCC4)cc3)CC2)c1C	0.8	0.9	0.8	24	8
CSc1nc(C)cc(NC(N)=O)n1	0.9	0.9	1.1	-11	7
Cc1ccc(-n2c(Cc3ccccc3)nnc2SCC(=O)NNC(=O)Cc2ccccc2)cc1	2.8*	0.8	0.6	41	22
